102 compounds from PubChem BioAssay AID1259376 (The Scripps Research Institute Molecular Screening Center, 2018) can be followed below.

The inhibition is the change of the read-out against control, counted positive when it falls.

Each structure is given as a SMILES string. Among all 4,700 compounds or so, about 360 (7.7%) were called active.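 Rule for the calls: active = inhibition above a cutoff derived from the DMSO control wells (cut at about 30% in these data); inactive = the rest.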 A selection follows.

The nature of the test: AlphaScreen optical interference compounds, counter-screen for MITF inhibitor project, biochemical, triplicate (AID 1259376). The conditions noted are these: LysRS AlphaScreen counterscreen, signal interference, at 2.6 µM, hits give high values. (In general: Bead proximity is the source of the signal in Alpha formats.)
On to `CCN1CCN(CCCOc2ccc(C(C)=O)cc2OC)CC1`, for which the inhibition was 19.6% (inactive). Regarding `COc1cccc(OC)c1C(=O)N1CCN(Cc2cccnc2)CC1`, the inhibition was 14.3% (inactive). Turning to `O=C(c1ccc2c(c1)C(=O)N(Cc1cccnc1)C2=O)c1ccc2c(c1)C(=O)N(Cc1cccnc1)C2=O`, the inhibition is 24.6% (inactive). Take `CSc1ccc(CN2CCN(Cc3cccc(Oc4ccccc4)c3)CC2)cc1`: the inhibition is 6.5% (inactive). With `NC(=O)COC(=O)/C=C/c1ccc(I)o1`, the inhibition was 16.2% (inactive). `Cc1ccc(C(C)C)c(OCC#CCN2CCNCC2)c1`: the inhibition is 14.9% (inactive). `CC(=O)N1CCN(C(=O)c2ccc(N3CC4CC(C3)c3cccc(=O)n3C4)c(NC(=O)c3cccnc3)c2)CC1` (configuration not stated): the inhibition is -7.87% (inactive). In the case of `COc1ccc(NC(=O)CN2CCN(C)CC2)c(OC)c1`, the inhibition is 13.8% (inactive).

Regarding `CN1CCN(CCOCCOc2ccccc2Cl)CC1`, the inhibition was 11.5% (inactive). Turning to `CCc1ccc(NC(=O)CS(=O)CC(=O)NCCCc2ccccc2)cc1` (configuration not stated), the inhibition was -4.98% (inactive). Consider `C=CCNC(=O)c1sc(=S)n(CC)c1N`, for which the inhibition is -4.06% (inactive).

As for `c1cc2c(cc1CN1CCN(C3CCCC3)CC1)OCO2`, the inhibition was 2.1% (inactive). As for `Cc1cccc(OCCN2CCNCC2)c1C`, the inhibition is -1.28% (inactive).

As for `COc1ccc(NC(=O)c2cc3n(n2)C(C(F)(F)F)CC(c2ccc(OC)c(OC)c2)N3)cc1OC` (configuration not stated), the inhibition is -6.86% (inactive). The result for `CCN(CC)CCN1COc2c(cc(Cl)c3cccnc23)C1` reads 100% (active). As for `COc1ccc(CN2CCCC(C(=O)N3CCCCC3)C2)cc1` (configuration not stated), the figure is -1.29% (inactive); as for `CCN(CC(=O)NCc1ccc(Cl)cc1)Cn1nnc2ccccc21`, -7.45% (inactive). For the compound `CC1(C)CC(=O)C2=C(C1)Nc1ccccc1N(C(=O)Cc1ccccc1)C2c1ccc(-c2ccc([N+](=O)[O-])cc2)o1` (configuration not stated), the inhibition was 15% (inactive). Take `COc1ccc2c(c1)CC(c1nc(Nc3ccc4cnccc4c3)c3ccccc3n1)CO2` (configuration not stated): the inhibition is 8.8% (inactive). As for `CCCS(=O)(=O)N1CCN(Cc2ccccc2Br)CC1`, the inhibition was 13.6% (inactive). For the compound `COC(=O)CSc1nc(C2CC2)nc2ccccc12`, the inhibition was 9% (inactive). Turning to `O=[N+]([O-])c1ccccc1CN1CCN(Cc2cccnc2)CC1`, the inhibition was 12.2% (inactive).

As for `CCC(C)c1ccccc1NC(=O)CN(C)CC(=O)Nc1ccccc1SC` (configuration not stated), the inhibition is 3.28% (inactive).

Consider `CCc1cccc(OCCOCCn2ccnc2)c1`, for which the inhibition is -2.1% (inactive).

Regarding `COC(=O)C1(C)NC(c2ccc(C)cc2)C2C(=O)N(c3ccc(F)cc3)C(=O)C21` (configuration not stated), the inhibition was 11.6% (inactive). Regarding `CC1CN(CCOc2ccccc2[N+](=O)[O-])CC(C)O1` (configuration not stated), the inhibition was 13.4% (inactive). For the compound `COc1cc(Nc2ncnc3c2nc(N2CCOCC2)n3C(C)C)cc(OC)c1OC`, the inhibition was 13.7% (inactive). As to `O=C(Nc1ccc2c(c1)OCO2)C(c1ccccc1)N(Cc1ccccc1)Cc1ccccc1` (configuration not stated), the inhibition was -2.62% (inactive). In the case of `CCN1CCN(CCOCCOc2ccccc2OCc2ccccc2)CC1`, the inhibition is 9.59% (inactive). With `OCCOCCN1CCN(Cc2ccc(Cl)cc2)CC1`, the inhibition is 3.33% (inactive).

On to `Fc1ccc(CN2CCN(C3CCCC3)CC2)cc1`, for which the inhibition is 5.37% (inactive). As to `COc1ccc(CNCC2CN(CC(C)C)CCO2)cc1` (configuration not stated), the inhibition is 10.1% (inactive).

Consider `Cc1ccccc1NC(=O)NCCOc1cc(N2CCCC2)ncn1`, for which the inhibition is 13.1% (inactive).

For `COc1ccc(CN2CCN(Cc3ccccc3C(F)(F)F)CC2)cc1OC`, the inhibition is 17.4% (inactive). As to `O=c1c2ccccc2ncn1CCCCOc1ccccc1F`, the inhibition was 7.91% (inactive). For the compound `COc1ccc(Br)cc1CN1CCN(C(=O)c2cccnc2)CC1`, the inhibition was -9.47% (inactive). On to `c1cc2c(cc1CNc1nc(Nc3ccc(N4CCOCC4)cc3)c3ncn(C4CCCCC4)c3n1)OCO2`, for which the inhibition is -14.4% (inactive). The result for `CCN(Cc1ccccc1)Cc1ccc([N+](=O)[O-])cc1` reads -3.54% (inactive). Turning to `O=C(c1cccc(Cl)c1)N1CCN(Cc2cccnc2)CC1`, the inhibition was 7.21% (inactive). Consider `COc1cc(CN2CCN(Cc3ccc(C)cc3)CC2)c([N+](=O)[O-])cc1OC`, for which the inhibition is 13.5% (inactive). As for `C=CCNCCOCCOc1cc(C)ccc1C(C)(C)C`, the inhibition is 15.9% (inactive).

For the compound `COc1ccc(C(CNCc2cc(=O)oc3cc4c(cc23)CCC4)N2CCOCC2)cc1` (configuration not stated), the inhibition was 13% (inactive).

With `C[C@@H](OCc1ccccc1)[C@@H]1NC(=O)[C@H]2CN(C(=O)Nc3cccc(F)c3)CCN2C1=O`, the inhibition was 1.57% (inactive). As for `COc1ccc(CN2CCN(Cc3cccc(Br)c3)CC2)c(OC)c1`, the figure is 22.2% (inactive); as for `CCC(C)NCCOCCOc1cc(C)cc(C)c1C` (configuration not stated), -2.01% (inactive); as for `CCN(C(=O)Cc1nc(N)n[nH]1)C1(C(=O)Nc2ccccc2)CCCCC1`, 100% (active). The result for `CCCS(=O)(=O)N1CCN(Cc2cccc(Cl)c2)CC1` reads 13.1% (inactive). The result for `COc1ccc(C(=O)N2CCN(Cc3ccccc3C(F)(F)F)CC2)cc1OC` reads 20.4% (inactive); that for `O=S(=O)(c1ccc(F)cc1)N1CCN(Cc2ccccc2C(F)(F)F)CC1`, 12.8% (inactive); that for `CCN1CCN(CCOc2ccc(-c3ccccc3)cc2)CC1`, 9.15% (inactive).

As to `CCN1CCN(CC(=O)N/N=C/c2cccc(Cl)c2)CC1`, the inhibition was 3.65% (inactive). For `COc1cccc(C(=O)N2CCN(Cc3cc(OC)c(OC)cc3OC)CC2)c1`, the inhibition is 7.33% (inactive). Consider `COc1cc(CN2CCN(Cc3ccco3)CC2)c([N+](=O)[O-])cc1OC`, for which the inhibition was 13% (inactive). The result for `COc1ccc(CN2CCN(Cc3cc(OC)ccc3OC)CC2)cc1` reads -1.01% (inactive); that for `O=C(OCCN1CCOCC1)c1c(Cl)nc2sccn12`, 10.9% (inactive); that for `O=C(CNCc1cccnc1)Nc1ccc(C(=O)N2CCCCC2)cc1`, 8.3% (inactive). On to `COc1cc(CN2CCN(Cc3ccc(OC)c(OC)c3)CC2)cc(OC)c1`, for which the inhibition is 1.7% (inactive). With `COc1ccc(C(=O)NCCN2CCN(c3nc4c(C)c(C)ccc4s3)CC2)cc1`, the inhibition is -2.39% (inactive). For the compound `Cc1cc(NC(=O)CNCCCN(C)C)no1`, the inhibition is 1.07% (inactive). For `COc1ccc(Br)cc1CN1CCN(CCOCCO)CC1`, the inhibition is -5.73% (inactive). For `O=C(O)CCCCCNC(=O)/C(=C\c1ccco1)NC(=O)c1ccccc1`, the inhibition is -2.96% (inactive).

For `CSc1ccc(CN2CCN(S(=O)(=O)c3ccc([N+](=O)[O-])cc3)CC2)cc1`, the inhibition is 30% (active). For `COc1cc(CN2CCN(C(=O)C(c3ccccc3)c3ccccc3)CC2)cc(OC)c1OC`, the inhibition is 9.83% (inactive). As for `Cc1cccnc1NC(=O)CSc1nnc(COc2ccc(C(C)C)cc2)n1C`, the inhibition is 9.54% (inactive).

As to `COC(=O)c1cccc(NS(=O)(=O)c2ccc3ccccc3c2)c1C`, the inhibition is 21.9% (inactive). Regarding `Cc1ccc(NC(=O)COC(=O)CCC(=O)Nc2sc3c(c2C(N)=O)CCC3)cc1F`, the inhibition is 6.94% (inactive).

In the case of `C/C(N)=C(/C#N)C(=O)COC(=O)c1c2c(nc3ccccc13)/C(=C/c1ccco1)CC2`, the inhibition is -24.2% (inactive). Consider `CCc1ccc(OCCCCn2ccnc2)cc1`, for which the inhibition was 0.71% (inactive). As for `CC(=O)c1ccc(NC(=O)C(C)NCc2ccc(C)cc2)cc1` (configuration not stated), the figure is 15.9% (inactive); as for `O=C(CN1CCN(CC(=O)c2ccco2)CC1)Nc1ccc(Cl)c(Cl)c1`, 10.6% (inactive); as for `CCOc1ccc(CN2CCCN(C)CC2)cc1`, 0.42% (inactive). Consider `CN1CCC(N2CCN(c3ccccc3Cl)CC2)CC1`, for which the inhibition is 14.1% (inactive).

As to `COc1ccc(CN2CCC(C(=O)N3CCN(Cc4ccccc4)CC3)CC2)cc1`, the inhibition was 8.38% (inactive). For `COc1cc(N2CCOCC2)ccc1Nc1cc(Nc2ccccc2-n2cccn2)c(C(F)(F)F)cn1`, the inhibition is 8.51% (inactive). As for `Cc1nc2sc(C(c3ccccc3Cl)N3CCC4(CC3)OCCO4)c(O)n2n1` (configuration not stated), the figure is 13.3% (inactive); as for `CCOc1cc(CN2CCN(Cc3ccccn3)CC2)ccc1OC`, 17.5% (inactive); as for `Cn1c(-c2ccc(F)cc2)cnc1NCc1cccnc1`, -4.79% (inactive). As to `COc1ccc(OCCn2ccnc2C)cc1`, the inhibition was -3.46% (inactive).

With `CC(C)(C)NCCOCCOc1ccc(Cl)c(Cl)c1`, the inhibition was 9.65% (inactive). For `COc1cccc(-c2ncnn2-c2sc3c(c2C#N)CCCCC3)c1`, the inhibition was 17.1% (inactive). Consider `N#C/C(=C/c1ccc(-c2ccc3c(c2)C(=O)NC3=O)o1)C(=O)O`, for which the inhibition was 13.4% (inactive).

Regarding `Cc1nnc(N2CCC(Cc3ccccc3)CC2)c2ccccc12`, the inhibition was 6.39% (inactive). `Cc1ccc(OCCCCNCCN2CCOCC2)c(Br)c1`: the inhibition was 13.8% (inactive). For the compound `O=C(C1CCN(Cc2nc3ccccc3[nH]2)CC1)N1CCN(c2ccccn2)CC1`, the inhibition was 13.8% (inactive).

Consider `Cc1cnc(NCc2ccc3c(c2)OCO3)nc1Nc1ccccc1`, for which the inhibition is 7.89% (inactive).

In the case of `COc1ccc(Cn2nnc(C(=O)Nc3cccc(Cl)c3)c2N)cc1`, the inhibition was 14.3% (inactive). As for `Cc1cccc(NC(=O)CNCCN2CCCCC2)c1C`, the inhibition is 12.4% (inactive). With `COc1ccc(OCCCC(=O)Oc2ccc(OC)cc2)cc1`, the inhibition was 3.96% (inactive). Turning to `COc1ccc(COCC(O)CNCC(C)(C)CN(C)C)cc1OC` (configuration not stated), the inhibition is 3.11% (inactive).

`COc1cc(CN2CCN(Cc3cc(OC)c(OC)cc3OC)CC2)cc(OC)c1`: the inhibition was -0.77% (inactive).

Consider `O=C(CNCc1ccc(F)cc1)Nc1ccc(N2CCCC2)cc1`, for which the inhibition is 25.2% (inactive). As for `CC(=O)NS(=O)(=O)c1ccc(-c2ccc(C=C(C#N)C#N)o2)cc1`, the figure is 3.05% (inactive); as for `CC(C)(C)NCC(=O)Nc1c2c(nc3ccccc13)N(Cc1ccccc1)CC2`, 15.5% (inactive); as for `O=C(c1cccs1)N1CCC(N2CCN(Cc3ccccc3)CC2)CC1`, -5.37% (inactive). `COc1ccc(C(=O)COC(=O)CNS(=O)(=O)/C=C/c2ccc(C)cc2)cc1OC`: the inhibition was 5.32% (inactive). As for `O=C(CCC(=O)OCc1ccc(Cl)cc1)Nc1ccc([N+](=O)[O-])cc1`, the inhibition is 14.7% (inactive). As for `C1=CC2CC1CC2CN1CCN(Cc2c[nH]c3ccccc23)CC1` (configuration not stated), the figure is 2.75% (inactive). As to `Cc1ccc(C)n1C(Cc1ccccc1)C(=O)O` (configuration not stated), the inhibition was -2% (inactive). Take `Cc1cc(OCCN2CCN(C)CC2)ccc1C(C)C`: the inhibition was 4.96% (inactive). On to `Cn1c(=O)oc2cc(S(=O)(=O)N3CCC(C(=O)NC(C)(C)C)CC3)ccc21`, for which the inhibition was 0.26% (inactive).

Turning to `COc1ccc2c(c1)CC(C(=O)Nc1ccc(-c3cn[nH]c3)cc1OCC(N)=O)CO2` (configuration not stated), the inhibition is 16.5% (inactive).

On to `O=[N+]([O-])c1ccccc1S(=O)(=O)N1CCN(C2Cc3ccccc3C2)CC1`, for which the inhibition was 15% (inactive).
